Activation data for 15 compounds are collected here from PubChem BioAssay AID504692 (The Scripps Research Institute Molecular Screening Center, 2011).

Values joined by “and” are separate entries in the source; they are usually repeats but may differ in a detail not shown here. Equal values may be shown once. Among all 340,000 compounds or so, about 2,000 (0.59%) were called active. The sample as a whole holds a higher share of actives than the screen did. Values without a mark were called inactive. Rule as the data show it: active = activation mostly above about 9.5% (no sharp cut-off); inactive = mostly below about 7.6%.

Chain of 5-hydroxytryptamine receptor 5A (Homo sapiens) (P47898 whole entry, looked up): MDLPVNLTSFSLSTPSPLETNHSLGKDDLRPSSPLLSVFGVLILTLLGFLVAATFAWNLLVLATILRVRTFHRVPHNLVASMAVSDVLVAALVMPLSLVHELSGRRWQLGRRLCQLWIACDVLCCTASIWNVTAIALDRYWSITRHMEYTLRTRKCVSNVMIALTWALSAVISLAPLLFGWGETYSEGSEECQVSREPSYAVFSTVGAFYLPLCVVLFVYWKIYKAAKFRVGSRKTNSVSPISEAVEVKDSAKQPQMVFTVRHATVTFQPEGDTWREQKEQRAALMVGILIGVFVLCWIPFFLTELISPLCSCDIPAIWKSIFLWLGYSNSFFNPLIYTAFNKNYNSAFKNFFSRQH

This assay concerns the target 5-hydroxytryptamine receptor 5A (Homo sapiens) (UniProt P47898). Description: HTR5A agonists in luminescence cell assay, primary screen, counter-screen for OPRM1-OPRD1 heterodimer agonist project, full-deck HTS (AID 504692).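 Also: 0% = cells with vehicle only and 100% = reference agonist.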 As to conditions: cell-based, at 9.3 µM, active compounds read high.
As to `C[C@]12CC[C@H](O)C[C@H]1CC[C@@H]1C2CC[C@]2(C)[C@@H](C3=CC(=O)OC3)[C@@H](O)C[C@]12O` (stereo not given in full), the activation is 16.5%. The same measure for `COC1C(O)C(C)OC(OC2CCC3(C=O)C(CCC4C3CCC3(C)C(C5=CC(=O)OC5)CCC43O)C2)C1O` (stereo not given): 20% (active). To `Oc1ccc2c3c1OC1[C@H](O)CC[C@@]4(O)[C@@H](C2)N(CC2CC2)CC[C@]314` (stereo not given in full) belongs 2.68% and -1.51%; to `Cc1cc(C(=O)OCC(=O)Nc2c(F)cccc2F)c(C)n1C1CC1`, -0.58%; to `C/C=C/CC1(CC)C(=O)NC(=S)NC1=O`, 0.5%. To `CCOC(=O)c1c(C)c(C(=O)N2CCC3(CC2)OCCO3)c(C)n1CC` belongs 10.3% (active); to `CCOP(=O)(OCC)C(O)c1ccc(OC)cc1OC` (stereo not given), -1.32%.

For the compound `CN(C)C(=O)Oc1cc(=O)n2c3c(cccc13)CCC2`, the activation is 2.56%.

For the compound `CC[N+](CC)(CC)CCCCCCCCCC[N+](CC)(CC)CC`, the activation is 2.35%.

`O=C(Cc1ccccc1)N1CCN(C2CCCCCC2)CC1`: the activation is 1.91%. Regarding `CC(C)Oc1cccc(C(=O)C2CCCN(C3CCOCC3)C2)c1` (stereo not given), the activation is 3.38%. As to `COC(=O)C(O)(c1ccc(NC(=O)c2ccco2)c(OC)c1)C(F)(F)F` (stereo not given), the activation is -2.39%. The same measure for `COc1ccc(S(=O)(=O)NCc2ccc(C(=O)N3CCC4(CC3)OCCO4)cc2)cc1`: 3.27%; for `CCCCCCCCCCCCn1ccc(=N)cc1`: 14.5% (active). The same measure for `Cc1ccc(-c2cc(C(=O)N3CCC4(CC3)OCCO4)no2)cc1`: 1.14%.
